# KinaseGlo FLuc – counter-screen: inhibitors of Kinase-Glo firefly luciferase | Potency, µM (series often up to 38.3 µM), without a hit: at the top dose activity change, negative = inhibition, hits mostly inhibitors | AID 1379 | Q27757 | Kinase-Glo luciferase, ATP luminescence, 8 min | hit rate 0.28% among 200,000; also: % is scaled to controls: 0 for no effect and ±100 for the full control effect; nearly all actives have a fitted effect of over 60% in size
#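 Light output from Kinase-Glo luciferase with luciferin and 10 uM ATP in 50 mM imidazole pH 7.2, KCl, MgCl2, Tween 20, BSA; compound pin-delivered, 8-min ambient incubation, then luminescence read.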
# LMNA splice mod – LMNA splicing modulation | HeLa LMNA splicing GFP/RFP minigene ratio, 48 h | Potency, µM (highest dose often 46.1 µM), for inactives: at the highest dose ratio change, negative = inhibition, most hits filed as inhibitors | AID 1487 | hit rate 0.01% among 200,000; active = well fitted inhibition curve with a large enough effect in the signal ratio, with a control signal flat, not every such curve was filed as active; inconclusive = small, poorly fitted or top-dose-only effect, or effect the other way, or a change in a side signal; the % refers to the signal ratio; also: % is scaled to controls: 0 for no effect and ±100 for the full control effect
#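 Read-out is the ratio of GFP to DsRed2 object intensity, acquired by 488 nm laser-scanning cytometry on HeLa lamin A-EGFP minigene reporter cells. Compound incubation 48 hrs at 37 °C in Opti-MEM with 2% FBS; DMSO 0.5% final.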
# ALDH1A1 inh – inhibitors of human aldehyde dehydrogenase 1A1 | Purified ALDH1A1, NADH fluorescence, propionaldehyde substrate | hit rate 7.3% among 220,000 | P00352 | Potency, µM (highest dose often 75.3 µM), inactives show at the top dose activity, negative = inhibition, actives largely listed as inhibitors; active = well fitted inhibition curve with a large enough effect, not every such curve was filed as active; inconclusive = small, poorly fitted or top-dose-only effect, or another doubt; inactive = no such curve, though single readings can be large or run the other way;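 also: plate controls were no enzyme wells and a reference inhibitor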
# Target sequence (P00352 whole entry, looked up): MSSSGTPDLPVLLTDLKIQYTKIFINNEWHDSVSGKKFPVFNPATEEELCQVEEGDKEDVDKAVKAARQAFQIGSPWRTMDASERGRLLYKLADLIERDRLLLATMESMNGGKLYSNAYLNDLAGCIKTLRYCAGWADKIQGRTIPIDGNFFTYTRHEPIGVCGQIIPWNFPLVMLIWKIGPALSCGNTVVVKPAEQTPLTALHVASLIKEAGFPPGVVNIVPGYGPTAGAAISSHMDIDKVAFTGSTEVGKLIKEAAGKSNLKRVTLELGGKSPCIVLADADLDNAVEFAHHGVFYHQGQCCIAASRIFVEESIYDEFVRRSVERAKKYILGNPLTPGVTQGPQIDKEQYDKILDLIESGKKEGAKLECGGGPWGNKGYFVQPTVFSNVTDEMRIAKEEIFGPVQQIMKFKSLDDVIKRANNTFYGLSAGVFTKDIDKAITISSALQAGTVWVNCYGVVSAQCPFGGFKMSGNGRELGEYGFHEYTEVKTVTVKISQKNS
# HPGD block – HPGD (human) dehydrogenase inhibition; P15428; purified HPGD, NADH fluorescence kinetic, PGE2 substrate; Potency, µM, without a hit: top-dose activity change, negative = inhibition, actives largely listed as inhibitors; hit rate 4.3% among 150,000; active = well fitted inhibition curve with a large enough effect, not every such curve was filed as active; inconclusive = small, poorly fitted or top-dose-only effect, or another doubt; inactive = no such curve, though single readings can be large or run the other way; also: % is scaled to controls: 0 for no effect and ±100 for the full control effect
#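 20 nM HPGD preincubated 15 min at room temperature with compound in 50 mM Tris-HCl pH 8, 0.01% Tween 20. Started with 1 mM NAD+ and 30 uM prostaglandin E2; NADH fluorescence (360/450 nm) read 5 times over 30-s intervals, last minus first.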
# HTT ATP protect – Huntington cell model cytoprotection by ATP luminescence. PC12 HTT-Q103 induced, cytoprotection, ATP luminescence, 40 h. Potency, µM (titrated, usually from 56.4 µM), without a hit: cytoprotection (ATP increase), hits mostly activators. hit rate 0.14% among 230,000; also: % of control where 0% means no effect; nearly all actives have a fitted effect of over 45% in size
#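 Cells were plated at 1500 per well in phenol red-free DMEM with 5% equine and 5% calf serum. Tebufenozide (100 nM final) and compounds were added, then ATPlite reagent, and luminescence was read.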
# HTT aggregate – inhibitors of mutant huntingtin aggregate formation in PC12 cells. PC12 HttQ103-GFP aggregates, Acumen cytometry, 40 h. Potency, µM (top dose mostly 46.1 µM), without a hit: at the top dose activity change, negative = inhibition, usual class: inhibitors. hit rate 1.1% among 220,000; also: % is scaled to controls: 0 for no effect and ±100 for the full control effect; nearly all actives have a fitted effect of over 60% in size
#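 Aggregates are detected as GFP objects 1–25 µm with signal 6 STDEV over background in lysates of induced PC12 cells. These carry Huntingtin exon 1 with 103 glutamines fused to GFP under an ecdysone promoter; compounds titrated.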
# The depositor's hits bear a star; ? = inconclusive; nt = no result given; ! = repeats disagree; [ ] = dose if it differs, or a comment. An excerpt weighted towards active compounds, which were near 9% of everything screened. Unless noted, calls follow the shape of the dose curve; as a rule, active = well fitted curve in the direction sought with a large enough effect; inconclusive = small, poorly fitted or top-dose-only effect, or another doubt; inactive = no such curve, though single readings can be large; an effect the other way counts as inactive or inconclusive. Potency is read from the fitted curve at half-maximal effect.
SMILES,KinaseGlo FLuc,LMNA splice mod,ALDH1A1 inh,HPGD block,HTT ATP protect,HTT aggregate
Cc1ccc([N+](=O)[O-])c(OCCN2CCCCCC2)c1,-4%,?,15µM*,-12%,31%[10 µM],19%
S=C(Nc1ccc(Nc2ccccc2)cc1)N1CCN(c2ncccn2)CC1,4%,nt,13µM*,nt,-7%,-5%[9.22 µM]
O=C(c1ccccc1Cl)N1CCC(c2nc3c(nnn3Cc3ccco3)c(=O)[nH]2)CC1,-2%,-10%,28µM*,14µM*,-4%,8%
Cc1ccc2cc(CN(Cc3ccccc3)Cc3nnnn3C3CCCC3)c(=O)[nH]c2c1,2%,?,10µM*,-22%,-13%[10 µM],?
O=C(c1ccc(CS(=O)(=O)c2ccc(Br)cc2)o1)N1CCN(C2CCCCC2)CC1,3%,-2%,13%,-11%,2%,-1%
Fc1ccccc1NC(=S)NNc1ncc(C(F)(F)F)cc1Cl,-3%,-9%,2.2µM*,-25%,-4%,-80%
CC(C)OCCCNC(=O)c1ccc(NC(=O)C2CCCO2)cc1 (centres undefined),-1%,4%,10%,-14%,-33%,1%
CCOC(=O)c1[nH]c2ccc(Br)cc2c1NC(=O)CCN1CCCC(C)C1 (centres undefined),1%,?,-1%,-16%,nt,-13%
Brc1cc2c(cc1COc1ccc(-c3nn[nH]n3)cc1)OCO2,-2%,-3%,?,25µM*,4%[0.074 µM],0%
COc1ccc(CCn2c(Br)nc3c2c(=O)[nH]c(=O)n3C)cc1,0%,8%,6%,13µM*,-12%,1%
COC(=O)CN1C(=O)C(C)(C)Oc2ccc(C(=O)NC3CC3)cc21,0%,-2%,-3%,-4%,-13%[10 µM],-22%
CCOC(=O)c1cnc2c(OC)cccc2c1N1CCN(c2ccc(OC)cc2)CC1,-1%,?,?,-28%,-77%,16%
O=S(=O)(Nc1cccc(CO)c1)c1cccs1,nt,13%[46 µM],?,nt,12%[10 µM],1%[9.22 µM]
CN1C(=O)C(O)(C2COC(C)(C)CC2=O)c2ccccc21 (centres undefined),-4%,3%,1%,-4%,-4%[10 µM],?
Cn1ncc([N+](=O)[O-])c1C(=O)Nc1ccc2c(c1)OCCO2,-3%,5%,0%,-10%,-10%,-17%
O=C(CSc1nnc(-c2ccccc2Br)o1)N1CCc2ccccc2C1,1%,-8%,?,25µM*,-19%[10 µM],12%[9.22 µM]
CC(C)Cn1cnc2c(c1=O)c1nc3ccccc3nc1n2Cc1ccc2c(c1)OCO2,-2%,5%,0.79µM*,-18%,-19%,-1%
Cc1cc(C)nc(Sc2ccc(C=O)cc2[N+](=O)[O-])n1,0%,-2%[46 µM],7.1µM*,nt,13%[10 µM],1%[9.22 µM]
Cc1cc2c(cc(C(=O)NCCCN3CCOCC3)n2Cc2ccc(Cl)cc2)o1,-2%,-17%,?,13µM*,-5%[10 µM],26%
O=C(NNc1c2ccccc2nc2ccccc12)c1ccccc1O,-6%,18µM*,-12%,-13%,9%[10 µM],-16%
Nc1cc(=O)[nH]c(SC/C=C/c2ccccc2)n1,-1%,-4%,-2%,-6%,-77%,-27%
C=CC[n+]1c(/C=C2\C=Cc3cc(C)ccc3N2CC)ccc2ccccc21,-23%,?,?,nt,-125%,3.2µM*
CCOc1cccc(C(=O)Nc2ccc(N3CCN(S(C)(=O)=O)CC3)cc2)c1,-9%,16%,22%,-8%,2%,7%
Cc1cc2c3c(c1)C(C)CC(C)(C)N3C(=O)C2=O (centres undefined),-8%,4%[46 µM],0.16µM*,nt,nt,nt
N#Cc1ccccc1NC(=O)CNc1ccccc1N1CCCCC1,-2%,2%,32µM*,-12%,18%,7%[9.22 µM]
COc1ccc(S(=O)(=O)N(CC(=O)Nc2ccc3c(c2)OCO3)c2ccccc2OC)cc1,-1%,?,?,16µM*,-13%,18%[9.22 µM]
O=C(CSc1nc(-c2ccco2)cc(C(F)(F)F)n1)NN1CCOCC1,2%,nt,-7%,nt,nt,nt

# Screening data as filed in PubChem BioAssay.
